miR-122 inh = raises miR-122 sensor activity in Huh7 cells. Huh7 psiCHECK-miR122 Renilla luciferase sensor, 48 h. activation, % at 12.5 µM. 340,000 compounds, 0.14% hits. AID 623901;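 active means mean activation of 30% or more, with every replicate also reaching 30%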;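 further: 0% = median of neutral control wells and 100% = median of positive control wells; higher luciferase signal means stronger suppression of miR-122 activity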
* marks the source's active call; other numbers are inactive results. This is one part of a sample in which hits are shown more often than they occur.

SMILES	miR-122 inh
COCC(=O)N(C)C[C@@H]1Oc2ncc(C#Cc3ccccc3OC)cc2C(=O)N([C@@H](C)CO)C[C@@H]1C	6.4
CN1C(=O)c2cc(NC(=O)NCc3ccccc3)ccc2OC[C@@H]2O[C@@H](CC(=O)NCC3CCCCC3)CC[C@@H]21	-120.0
C=CCOc1ccc(Oc2cc(C)nc(SC)n2)nn1	-101.9
COCC#Cc1ccc2c(c1)O[C@@H](CN(C)C(C)=O)[C@@H](C)CN([C@H](C)CO)S2(=O)=O	0.1
Cc1cc(C)c(S(=O)(=O)Nc2cccc(S(=O)(=O)N3CCOCC3)c2)c(C)c1	-93.3
C[C@H](CO)N1C[C@H](C)[C@H](CN(C)C(=O)Nc2cc(F)ccc2F)Oc2cc(-c3ccc(C#N)cc3)ccc2S1(=O)=O	-2.2
CO[C@H]1CN(C)C(=O)c2cc(NC(=O)c3nc4ccccc4s3)ccc2OC[C@H](C)N(Cc2ccncc2)C[C@H]1C	-9.5
C[C@@H]1CN([C@H](C)CO)S(=O)(=O)c2ccc(C3=CCCCC3)cc2O[C@H]1CN(C)S(C)(=O)=O	5.8
COc1cccc(-c2ccc3c(c2)O[C@H](CN(C)C(=O)C2CCCCC2)[C@H](C)CN([C@@H](C)CO)S3(=O)=O)c1	-14.7
C[C@H]1CN([C@@H](C)CO)C(=O)c2cc(-c3cccc(F)c3)cnc2O[C@H]1CN(C)C(=O)c1cccc(F)c1	-4.6
CCS(=O)(=O)Nc1ccc2c(c1)C(=O)N(C)[C@@H]1CC[C@@H](CC(=O)NCCCN3CCOCC3)O[C@H]1CO2	67.5*
CC(=O)c1cccc(NS(=O)(=O)c2cc(-c3cnc(C4CC4)o3)ccc2C)c1	-91.6
CCCCc1cc(=O)oc2cc(C)cc(OC(C)C(=O)O)c12 (stereo not drawn)	31.7*
C[C@@H](O)C#Cc1ccc2c(c1)O[C@H](CN(C)Cc1cccnc1)[C@@H](C)CN([C@@H](C)CO)S2(=O)=O	2.8
CCC(=O)Nc1ccc2c(c1)C(=O)N(C)C[C@H](OC)[C@@H](C)CN(Cc1ccccc1OC)[C@H](C)CO2	-1.4
CC(C)CC#Cc1ccc2c(c1)O[C@@H](CN(C)C(=O)NC1CCCC1)[C@@H](C)CN([C@H](C)CO)S2(=O)=O	-7.1
C[C@@H]1CN([C@@H](C)CO)S(=O)(=O)c2ccc(-c3ccc(C(=O)N(C)C)cc3)cc2O[C@H]1CN(C)C(=O)C1CCOCC1	-11.5
CSc1ccc(S(=O)(=O)NC2CCCCCC2)cc1	-102.5
C[C@@H]1CN([C@@H](C)CO)S(=O)(=O)c2ccc(-c3ccc(C(=O)N(C)C)cc3)cc2O[C@@H]1CN(C)C(=O)C1CCC1	40.3*
Cc1ccccc1NC(=O)Nc1ccc2c(c1)C(=O)N(C)[C@H]1CC[C@H](CC(=O)NCC3CC3)O[C@H]1CO2	-227.8
CC(=O)N(C)C[C@@H]1Oc2cc(C#C[C@@H](C)O)ccc2S(=O)(=O)N([C@H](C)CO)C[C@H]1C	7.9
C[C@H](CO)N1C[C@H](C)[C@@H](CN(C)S(C)(=O)=O)Oc2ncc(-c3cccnc3)cc2C1=O	3.2
C[C@@H]1CN([C@H](C)CO)S(=O)(=O)c2ccc(C3=CCCCC3)cc2O[C@@H]1CN(C)S(C)(=O)=O	-24.9
C[C@H]1CN([C@@H](C)CO)S(=O)(=O)c2ccc(-c3ccc(F)cc3)cc2O[C@H]1CN(C)C(=O)C1CCOCC1	-6.7
COc1ccccc1-c1ccc2c(c1)O[C@H](CN(C)S(=O)(=O)c1ccccc1)[C@@H](C)CN([C@H](C)CO)S2(=O)=O	-6.4
SMILES	miR-122 inh
CCC(=O)Nc1ccc2c(c1)OC[C@@H](C)N(CCC(F)(F)F)C[C@H](C)[C@H](OC)CN(C)C2=O	-0.9
COc1ccc(NC(=O)C2CCC2)cc1S(=O)(=O)Nc1cc(C)ccc1Br	-170.2
C[C@H](O)C#Cc1ccc2c(c1)O[C@@H](CN(C)C(=O)c1ccncc1)[C@H](C)CN([C@@H](C)CO)S2(=O)=O	-2.8
C[C@@H]1CN([C@@H](C)CO)C(=O)c2cc(-c3cccc(F)c3)cnc2O[C@@H]1CN(C)C(=O)C1CCOCC1	3.8
CCNC(=O)Nc1ccc2c(c1)C(=O)N(C)[C@H]1CC[C@H](CC(=O)Nc3cccc(F)c3)O[C@@H]1CO2	66.7*
CCCCCCCCCCCCCCCC[n+]1ccccc1	49.2*
CC(C)C#Cc1ccc2c(c1)O[C@H](CN(C)C(=O)c1ccncc1)[C@H](C)CN([C@H](C)CO)S2(=O)=O	52.8*
CC(C)CC#Cc1ccc2c(c1)O[C@H](CN(C)C(=O)c1ccccc1)[C@H](C)CN([C@H](C)CO)S2(=O)=O	42.4*
CC(C)CC#Cc1ccc2c(c1)O[C@H](CN(C)C(=O)c1cnccn1)[C@H](C)CN([C@H](C)CO)S2(=O)=O	39.3*
C[C@H]1CN([C@@H](C)CO)S(=O)(=O)c2ccc(C3=CCCCC3)cc2O[C@H]1CN(C)C(=O)CC1CC1	7.4
C[C@@H]1CN([C@H](C)CO)S(=O)(=O)c2ccc(C3=CCCCC3)cc2O[C@H]1CN(C)C(=O)CC1CC1	-5.7
CCCNC(=O)Nc1ccc2c(c1)OC[C@H](C)NC[C@@H](C)[C@H](OC)CN(C)C2=O	5.1
C[C@H](CO)N1C[C@H](C)[C@H](CN(C)Cc2ccc(C(=O)Nc3ccccc3N)cc2)Oc2ccc(NS(=O)(=O)c3ccccc3)cc2CC1=O	-145.2
CCCC#Cc1ccc2c(c1)O[C@H](CN(C)C(=O)CC)[C@H](C)CN([C@@H](C)CO)S2(=O)=O	-1.2
Cc1ccc(N(C)S(=O)(=O)c2c[nH]c3ccc([N+](=O)[O-])cc23)cc1	-110.1
O=C(N[C@H]1CC[C@H](CCn2cc(C3(O)CCCC3)nn2)O[C@H]1CO)c1ccccc1F	42.3*
C[C@H]1CN([C@@H](C)CO)S(=O)(=O)c2ccc(-c3ccccc3)cc2O[C@@H]1CN(C)Cc1cncnc1	-10.2
COc1ccc(-c2cnc3c(c2)C(=O)N([C@@H](C)CO)C[C@H](C)[C@@H](CN(C)Cc2ccccn2)O3)cc1	-2.3
Cc1ccc(-n2c(Cc3ccccc3)n[nH]c2=S)cc1	41.0*
CO[C@@H]1CN(C)C(=O)c2ccc(NC(=O)Nc3ccccc3)cc2OC[C@@H](C)N(C(C)=O)C[C@@H]1C	-1.5
C[C@@H]1CN([C@@H](C)CO)S(=O)(=O)c2ccc(C3=CCCCC3)cc2O[C@@H]1CN(C)C(=O)Nc1ccc2c(c1)OCO2	46.3*
C[C@H](CO)N1C[C@H](C)[C@@H](CN(C)Cc2ccccc2)Oc2c(NS(=O)(=O)c3ccccc3)cccc2C1=O	-93.3
C[C@@H]1CN([C@H](C)CO)C(=O)c2cc(Br)cnc2O[C@H]1CN(C)Cc1ccc2c(c1)OCO2	5.1
C[C@H]1CN([C@@H](C)CO)S(=O)(=O)c2ccc(-c3ccccc3F)cc2O[C@@H]1CN(C)S(C)(=O)=O	-8.5
C[C@@H](O)C#Cc1ccc2c(c1)O[C@@H](CN(C)C(=O)c1ccncc1)[C@@H](C)CN([C@@H](C)CO)S2(=O)=O	2.2
SMILES	miR-122 inh
C[C@@H]1CN([C@H](C)CO)S(=O)(=O)c2ccc(-c3ccc(C(=O)N(C)C)cc3)cc2O[C@H]1CN(C)C	7.3
C[C@H](CO)N1C[C@H](C)[C@@H](CN(C)Cc2ccc(Cl)c(Cl)c2)Oc2c(NS(=O)(=O)c3ccccc3)cccc2C1=O	-105.6
C[C@@H]1CN([C@@H](C)CO)S(=O)(=O)c2ccc(C#C[C@@H](C)O)cc2O[C@H]1CN(C)Cc1cncnc1	-0.5
COc1ccccc1NS(=O)(=O)c1cc(NC(=O)c2cc(=O)[nH]c3ccccc23)ccc1N1CCOCC1	-107.4
C[C@@H]1CN([C@H](C)CO)C(=O)c2cc(-c3ccc(F)cc3)cnc2O[C@@H]1CN(C)Cc1cccnc1	-1.4
COc1cccc(-c2ccc3c(c2)O[C@@H](CN(C)Cc2cccnc2)[C@H](C)CN([C@H](C)CO)S3(=O)=O)c1	-25.2
CN1C(=O)c2cc(NC(=O)c3cccc(F)c3)ccc2OC[C@H]2O[C@H](CC(=O)NC3CCC3)CC[C@H]21	70.0*
COCC(=O)N(C)C[C@H]1Oc2cc(C#Cc3cccnc3)ccc2S(=O)(=O)N([C@H](C)CO)C[C@H]1C	50.6*
Cc1ccc(NCc2nnc(SCC(=O)Nc3ccccc3)n2CC2CCCO2)c(C)c1 (stereo not drawn)	-150.9
